Measured values reported in PubChem BioAssay (Tox21).
Results filed as inconclusive are left out. Activity calls are given as the source filed them. Unless noted, the call rests on the fitted dose curve.

Columns and labels:
[1] = Nuclear factor erythroid 2-related factor 2/antioxidant responsive element (Nrf2/ARE) small molecule agonists: qHTS cell viability counter screen in human keratinocytes (AID 1919968; active means well fitted curve in the direction sought with a large enough effect in the repeat runs; an effect the other way counts as inactive or inconclusive; further: nearly all actives have a fitted effect of over 55% in size)
How it was run: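 CellTiter-Fluor fluorescence, read 1 h after reagent, gave viability in the same wells as the ARE-luciferase assay. KeratinoSens cells (1,500/well) had 23 h compound exposure at 37 C/5% CO2 following 5 h plating.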

[2] = Nuclear factor erythroid 2-related factor 2/antioxidant responsive element (Nrf2/ARE) small molecule agonists: luciferase reporter gene qHTS assay in human keratinocytes (AID 1919969); further: nearly all actives have a fitted effect of over 35% in size
[3] = molecular target: Gonadotropin-releasing hormone receptor (Homo sapiens) (UniProt P30968); test: Human gonadotropin-releasing hormone receptor (GnRHR) small molecule agonists, calcium flux assay in GnRHR-HEK293 cells (AID 1920063); further: nearly all actives have a fitted effect of over 35% in size
Sequence of Gonadotropin-releasing hormone receptor (Homo sapiens) (P30968 whole entry, looked up): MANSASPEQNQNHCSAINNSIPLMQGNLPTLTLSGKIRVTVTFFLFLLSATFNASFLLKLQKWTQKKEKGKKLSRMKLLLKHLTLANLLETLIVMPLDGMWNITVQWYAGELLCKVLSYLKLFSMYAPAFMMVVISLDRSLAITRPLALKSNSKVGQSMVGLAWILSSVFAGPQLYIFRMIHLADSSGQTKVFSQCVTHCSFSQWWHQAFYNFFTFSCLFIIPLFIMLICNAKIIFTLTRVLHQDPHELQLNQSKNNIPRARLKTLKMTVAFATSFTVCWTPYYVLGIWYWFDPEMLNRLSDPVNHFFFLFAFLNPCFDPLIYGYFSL
How it was run: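 Agonist mode: compounds at 15 concentrations, in triplicate, went onto calcium dye-loaded GnRHR-HEK293 cells. Intracellular calcium was then followed as 480/540 nm fluorescence at 1 s intervals over 3 min.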

[4] = molecular target: KiSS-1 receptor (Homo sapiens) (UniProt Q969F8); test: Human kisspeptin (KISS1R) small molecule agonists, calcium flux assay in KISS1R-HEK293 cells (AID 1920064; active means well fitted curve in the direction sought with a large enough effect in the repeat runs; an effect the other way counts as inactive or inconclusive)
Sequence of KiSS-1 receptor (Homo sapiens) (Q969F8 whole entry, looked up): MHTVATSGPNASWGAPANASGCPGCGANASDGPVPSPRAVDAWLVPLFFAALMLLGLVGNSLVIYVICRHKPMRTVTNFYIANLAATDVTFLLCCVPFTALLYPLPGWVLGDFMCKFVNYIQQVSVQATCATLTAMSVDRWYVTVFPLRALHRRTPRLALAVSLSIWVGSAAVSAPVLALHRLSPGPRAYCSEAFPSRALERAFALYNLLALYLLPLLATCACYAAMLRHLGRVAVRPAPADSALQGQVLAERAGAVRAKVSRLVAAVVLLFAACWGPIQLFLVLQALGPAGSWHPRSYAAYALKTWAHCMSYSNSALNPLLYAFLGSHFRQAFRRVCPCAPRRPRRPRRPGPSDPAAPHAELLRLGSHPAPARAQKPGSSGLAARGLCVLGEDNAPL
How it was run: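 Agonist mode: intracellular calcium rise tracked at 1 s intervals over 3 min (480/540 nm) immediately after compound addition to dye-loaded KISS1R-HEK293 stable cells. Each compound tested at 15 concentrations in triplicate.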

[5] = G protein-coupled receptor (GPCR) small molecule agonists, calcium flux assay: HEK293 wild type cell line counter screen (AID 1920065)
How it was run: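 Calcium flux counter screen: compound added in agonist mode at 15 concentrations in triplicate to dye-loaded parental HEK293 cells. Fluorescence (480/540) read kinetically for 3 min; ATP served as positive control.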

[6] = p53 small molecule agonists, cell-based qHTS assay with human liver microsomes (AID 1963577)
How it was run: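 Fluorescence of the beta-lactamase reporter in p53RE-bla cells, detected with LiveBLAzer substrate (2 h, room temperature, dark), served as the read-out after 16 h compound exposure at 37 C with human liver microsomes and NADPH, each 0.5 mg/mL final.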

[7] = p53 small molecule agonists, cell-based qHTS assay with rat liver microsomes (AID 1963578)
How it was run: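 Cells carrying a p53 response element–beta-lactamase reporter were plated and rested 5 h, then dosed with compound in DMSO plus rat liver microsomes and NADPH, each at 0.5 mg/mL final. After 16 h at 37 C, LiveBLAzer substrate was added for 2 h.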

[8] = p53 small molecule agonists, cell-based qHTS assay with human liver microsomes: qHTS cell viability counter screen (AID 1963579); further: nearly all actives have a fitted effect of over 45% in size
How it was run: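 Cytotoxicity counter screen: p53RE-bla, 4,000 cells/well; 5 h settle, 37 C/5% CO2; cpd + HLM 0.5 mg/mL + NADPH 0.5 mg/mL (final); 16 h, 37 C; CellTiter-Glo, 30 min RT, luminescence.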

[9] = p53 small molecule agonists, cell-based qHTS assay with rat liver microsomes: qHTS cell viability counter screen (AID 1963580); further: nearly all actives have a fitted effect of over 45% in size
How it was run: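 Cytotoxicity counter screen: intracellular ATP measured by CellTiter-Glo luminescence in the same wells as the beta-lactamase reporter read, on HCT-116 p53RE-bla cells exposed 16 h at 37 C to compounds with rat liver microsomes and NADPH, each 0.5 mg/mL final.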

[10] = p53 small molecule agonists, cell-based qHTS assay: qHTS cell viability counter screen (AID 1963581); further: nearly all actives have a fitted effect of over 45% in size
How it was run: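 Counter screen read by CellTiter-Glo luminescence (ATP content, 30 min at room temperature), run in the same wells as the beta-lactamase reporter read. HCT-116 p53RE-bla cells saw compounds for 16 h at 37 C.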

[11] = p53 small molecule agonists, cell-based qHTS assay (AID 1963582; active means well fitted activation curve with a large enough effect in the signal ratio in the repeat runs, not every such curve was filed as active; the % refers to the signal ratio)
How it was run: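 Read-out is beta-lactamase FRET fluorescence after 2 h at room temperature with LiveBLAzer B/G substrate. p53 response element-bla cells were treated 16 h at 37 C with compounds in DMSO, added 5 h after seeding.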

[12] = molecular target: 5-hydroxytryptamine receptor 2A (Homo sapiens) (UniProt P28223); test: 5-hydroxytryptamine receptor 2A (HTR2A) small molecule antagonists, cell-based qHTS assay (AID 1963586); further: nearly all actives have a fitted effect of over 45% in size
Sequence of 5-hydroxytryptamine receptor 2A (Homo sapiens) (P28223 whole entry, looked up): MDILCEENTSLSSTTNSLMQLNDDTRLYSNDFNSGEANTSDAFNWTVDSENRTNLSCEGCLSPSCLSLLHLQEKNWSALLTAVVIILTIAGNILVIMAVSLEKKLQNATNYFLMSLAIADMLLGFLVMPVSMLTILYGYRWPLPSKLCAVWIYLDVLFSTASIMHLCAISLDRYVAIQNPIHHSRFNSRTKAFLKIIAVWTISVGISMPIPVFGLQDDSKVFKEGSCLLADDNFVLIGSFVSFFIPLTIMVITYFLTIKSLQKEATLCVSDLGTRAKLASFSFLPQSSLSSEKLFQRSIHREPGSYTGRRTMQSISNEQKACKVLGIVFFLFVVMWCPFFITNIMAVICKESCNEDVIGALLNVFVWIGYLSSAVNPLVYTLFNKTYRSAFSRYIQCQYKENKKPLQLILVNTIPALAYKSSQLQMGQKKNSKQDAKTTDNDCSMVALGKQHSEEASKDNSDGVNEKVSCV
How it was run: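 CHO cells stably expressing human HTR2A were plated for 18 h at 37 C, then loaded with calcium dye for 1 h. Compounds were preincubated 5 min at room temperature before DOI (4 nM solution) was added. Kinetic fluorescence was read for 3 min.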

[13] = molecular target: 5-hydroxytryptamine receptor 2A (Homo sapiens) (UniProt P28223); test: 5-hydroxytryptamine receptor 2A (HTR2A) small molecule agonists, cell-based qHTS assay (AID 1963587); further: nearly all actives have a fitted effect of over 30% in size
How it was run: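 CHO cells stably expressing human HTR2A, plated 18 h, loaded with calcium dye 1 h at 37 C. Agonist mode: compounds added and intracellular calcium fluorescence recorded kinetically for 2 min at 1 sec intervals.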

[14] = molecular target: Muscarinic acetylcholine receptor M1 (Homo sapiens) (UniProt P11229); test: Cholinergic receptor muscarinic 1 (CHRM1) small molecule antagonists, cell-based qHTS assay (AID 1963588); further: nearly all actives have a fitted effect of over 40% in size
Sequence of Muscarinic acetylcholine receptor M1 (Homo sapiens) (P11229 whole entry, looked up): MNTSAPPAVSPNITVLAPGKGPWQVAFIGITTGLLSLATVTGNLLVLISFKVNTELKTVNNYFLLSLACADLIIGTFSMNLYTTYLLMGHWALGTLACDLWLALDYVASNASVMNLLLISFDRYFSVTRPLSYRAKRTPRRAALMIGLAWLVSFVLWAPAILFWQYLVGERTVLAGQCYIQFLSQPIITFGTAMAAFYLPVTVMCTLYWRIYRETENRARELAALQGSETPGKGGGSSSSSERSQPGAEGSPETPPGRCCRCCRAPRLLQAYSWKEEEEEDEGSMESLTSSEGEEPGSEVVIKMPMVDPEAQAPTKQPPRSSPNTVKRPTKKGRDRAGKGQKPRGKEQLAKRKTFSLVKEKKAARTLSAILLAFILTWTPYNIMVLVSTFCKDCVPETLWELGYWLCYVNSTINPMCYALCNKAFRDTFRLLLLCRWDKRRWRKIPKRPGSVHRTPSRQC
How it was run: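 Compounds were tested at 15 concentrations in three independent runs. Dye-loaded CHRM1-CHO cells were exposed 5 min at room temperature before stimulation by acetylcholine added at 50nM. Intracellular calcium was read kinetically on FDSS for 3 min.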

[15] = molecular target: Muscarinic acetylcholine receptor M1 (Homo sapiens) (UniProt P11229); test: Cholinergic receptor muscarinic 1 (CHRM1) small molecule agonists, cell-based qHTS assay (AID 1963589); further: nearly all actives have a fitted effect of over 35% in size
How it was run: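 Agonist-mode calcium-flux screen: compounds at 15 concentrations, three independent runs, were pin-transferred onto dye-loaded human CHRM1-CHO cells. Fluorescence was then recorded kinetically every second over minutes.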

[16] = cAMP Responsive Elements (CRE) small molecule agonists, cell-based qHTS assay (AID 1963590)
How it was run: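 Agonist mode: compound added to CRE-bla HEK 293T cells (2,000/well, 18 h after plating) for 3 h at 37 C/5% CO2. Reporter activity detected via FRET beta-lactamase substrate, 2 h room-temperature loading.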

[17] = molecular target: Beta-2 adrenergic receptor (Homo sapiens) (UniProt P07550); test: Adrenergic beta2 receptor (ADRB2) small molecule antagonists, cell-based qHTS assay (AID 1963592); further: series mostly up to about 92 µM; nearly all actives have a fitted effect of over 50% in size
Sequence of Beta-2 adrenergic receptor (Homo sapiens) (P07550 whole entry, looked up): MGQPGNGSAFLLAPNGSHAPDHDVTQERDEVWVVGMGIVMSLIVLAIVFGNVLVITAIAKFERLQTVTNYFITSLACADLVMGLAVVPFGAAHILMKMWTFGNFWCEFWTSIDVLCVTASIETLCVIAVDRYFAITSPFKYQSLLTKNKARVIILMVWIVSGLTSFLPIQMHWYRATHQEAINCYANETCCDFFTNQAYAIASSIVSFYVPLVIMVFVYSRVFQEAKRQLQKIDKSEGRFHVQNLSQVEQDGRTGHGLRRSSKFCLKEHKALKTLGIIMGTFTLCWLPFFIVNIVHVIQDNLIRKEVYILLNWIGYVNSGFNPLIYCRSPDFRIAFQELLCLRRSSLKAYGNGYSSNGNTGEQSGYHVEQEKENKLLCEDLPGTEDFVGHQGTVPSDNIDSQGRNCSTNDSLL
How it was run: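 Assay format: CHO-ADRB2 cells, 18-20hr seeding at 37C/5% CO2, then compound plus 1nM isoproterenol agonist mix for 0.5hr RT. Homogeneous time-resolved fluorescence cAMP detection after 1hr, expressed as 665/615 nm ratio.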

[18] = molecular target: D(2) dopamine receptor (Homo sapiens) (UniProt P14416); test: Dopamine D2 receptor (DRD2) small molecule agonists, cell-based qHTS assay (AID 1963594); further: nearly all actives have a fitted effect of over 35% in size
Sequence of D(2) dopamine receptor (Homo sapiens) (P14416 whole entry, looked up): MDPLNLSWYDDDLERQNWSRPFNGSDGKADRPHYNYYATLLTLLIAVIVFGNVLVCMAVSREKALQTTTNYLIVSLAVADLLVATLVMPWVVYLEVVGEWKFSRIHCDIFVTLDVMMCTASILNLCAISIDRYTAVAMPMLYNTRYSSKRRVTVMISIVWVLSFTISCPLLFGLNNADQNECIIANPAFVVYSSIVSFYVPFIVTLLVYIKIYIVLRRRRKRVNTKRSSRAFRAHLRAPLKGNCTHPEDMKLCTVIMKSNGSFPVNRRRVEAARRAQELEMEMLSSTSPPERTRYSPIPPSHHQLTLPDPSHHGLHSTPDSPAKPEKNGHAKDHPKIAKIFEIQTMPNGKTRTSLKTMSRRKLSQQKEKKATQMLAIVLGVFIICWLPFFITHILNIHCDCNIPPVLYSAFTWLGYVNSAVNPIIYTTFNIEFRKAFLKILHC
How it was run: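 HEK293 cells stably expressing human DRD2, pre-treated with PDE inhibitor Ro20-1724 (0.1 mM final) and compound 10 min at room temperature, then stimulated with NKH477 (200nM […]) for 30 min. cAMP read by HTRF (665/620 nm).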

[19] = cAMP Responsive Elements (CRE) small molecule antagonists, cell-based qHTS assay (AID 1963591; active means well fitted inhibition curve with a large enough effect in the signal ratio in the repeat runs, not every such curve was filed as active; the % refers to the signal ratio)
How it was run: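 Antagonist mode: compounds are added alongside the adenylyl cyclase activator NKH477 (0.25 uM final) to CRE-bla HEK293T cells for 3 h. LiveBLAzer FRET substrate, 2 h at room temperature, reports bla expression.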

[20] = molecular target: D(2) dopamine receptor (Homo sapiens) (UniProt P14416); test: Dopamine D2 receptor (DRD2) small molecule antagonists, cell-based qHTS assay (AID 1963595; active means well fitted inhibition curve with a large enough effect in the signal ratio in the repeat runs, with a control signal flat; the % refers to the signal ratio)
How it was run: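 Human DRD2 antagonist qHTS measuring cAMP by HTRF. The cells are exposed to compound for 10 min, then to NKH477 (200 nM) and quinpirole (12 nM) for 30 min at RT, with Ro20-1724 (0.1 mM) present throughout.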

Measured: Potency

COC(c1ccccc1)(c1ccccc1)[C@H](Oc1nc(C)cc(C)n1)C(=O)O
inactive: [1] | [2] | [3] | [4] | [5] | [6] | [7] | [8] | [9] | [10] | [11] | [12] | [13] | [14] | [15] | [16] | [17] | [18]

O=c1[nH]c2ccc(Cl)cc2o1
inactive: [1] | [2] | [3] | [4] | [5] | [6] | [7] | [8] | [9] | [10] | [11] | [12] | [13] | [14] | [15] | [16] | [19] | [18] | [20]

CN(C)C(=O)Oc1ccc[n+](C)c1
inactive: [1] | [2] | [3] | [4] | [5] | [6] | [7] | [8] | [9] | [10] | [11] | [12] | [13] | [14] | [15] | [16] | [17] | [18]

COc1ccc(Br)c(C)c1
inactive: [1] | [2] | [3] | [4] | [5] | [6] | [7] | [8] | [9] | [10] | [11] | [12] | [13] | [14] | [15] | [16] | [18] | [20]

CNC(=O)Nc1ccc(Cl)c(Cl)c1
inactive: [1] | [2] | [3] | [4] | [5] | [6] | [7] | [8] | [9] | [10] | [11] | [12] | [13] | [14] | [15] | [19] | [17] | [18] | [20]

C=CCOCC(O)CO (stereo not given)
inactive: [1] | [2] | [3] | [4] | [5] | [6] | [7] | [8] | [9] | [10] | [11] | [12] | [13] | [14] | [15] | [16] | [17] | [18] | [20]

Cc1ccc(CO)cc1
inactive: [1] | [2] | [3] | [4] | [5] | [6] | [7] | [8] | [9] | [10] | [11] | [12] | [13] | [14] | [15] | [16] | [17] | [18] | [20]

O=C1CCN(c2ccccc2)N1
inactive: [1] | [2] | [3] | [4] | [5] | [6] | [7] | [8] | [9] | [10] | [11] | [12] | [13] | [14] | [15] | [16] | [17] | [18] | [20]

O=C1Cc2cc(Cl)ccc2N1
inactive: [1] | [2] | [3] | [4] | [5] | [6] | [7] | [8] | [9] | [10] | [11] | [12] | [13] | [14] | [15] | [16] | [17] | [18] | [20]

CCSC(=O)N(CC)CC
inactive: [1] | [2] | [3] | [4] | [5] | [6] | [7] | [8] | [9] | [10] | [11] | [12] | [13] | [14] | [15] | [16] | [17] | [20]

O=C1CC2CC1C1CCCC21 (stereo not given)
inactive: [1] | [2] | [3] | [4] | [5] | [6] | [7] | [8] | [9] | [10] | [11] | [12] | [13] | [14] | [15] | [16] | [17] | [18] | [20]

CCCCCCCOC(C)=O
inactive: [1] | [2] | [3] | [4] | [5] | [6] | [7] | [8] | [9] | [10] | [11] | [12] | [13] | [14] | [15] | [16] | [17] | [18] | [20]

CCC(O)CO (stereo not given)
inactive: [1] | [2] | [3] | [4] | [5] | [6] | [7] | [8] | [9] | [10] | [11] | [12] | [13] | [14] | [15] | [16] | [17] | [18] | [20]

O=C1OC(=O)c2ccc3c4c(ccc1c24)C(=O)OC3=O
inactive: [1] | [2] | [3] | [4] | [5] | [6] | [7] | [8] | [9] | [10] | [11] | [12] | [13] | [14] | [15] | [16] | [17] | [18]

CCCCCCCC/C=C\CCCCCCCC(N)=O
inactive: [1] | [2] | [3] | [4] | [5] | [6] | [7] | [8] | [9] | [10] | [11] | [12] | [13] | [14] | [15] | [16] | [17] | [18] | [20]
